For 60 sequences, sensor-assay potency score (higher = more potent) results are on record in the OligoGym collection.

Assay in all cases: pooled miR-30 sensor sort-seq; sequence = guide strand
Holding throughout (conditions): shRNA

The target in test [1] is UBXN2A.
The target in test [2] is UNC5A.
Test [3] deals with UMOD.
Test [4] has as its target ULK1.
Test [5] deals with UNC5D.
The target in test [6] is UST.
Test [7] has as its target VAMP8.
Test [8] has as its target VNN2.
Test [9] concerns the target VNN1.
The target in test [10] is VN1R2.
The target of test [11] is VWA2.
Also: reference of the scale not given here.

Regarding TTGTACTTATCTAAACATCTTC, the sensor-assay potency score (higher = more potent) in test [1] was -0.32.

In [2], TAGACGATGACAGCAGCGGAGG yielded a sensor-assay potency score (higher = more potent) of -1.55.

Turning to TTGCACTTTTCATTCATGGTGT, the sensor-assay potency score (higher = more potent) in test [3] stood at 0.244.

TTGCAAAGAAAAACACACGTGT displayed a sensor-assay potency score (higher = more potent) in test [4] of 0.333.

Consider TTGTAGACGTAGTAGCCGCCGG, for which the sensor-assay potency score (higher = more potent) in [3] is -1.04.

Sequence TTTTTGTCTGTTATGTGGCGTG displayed a sensor-assay potency score (higher = more potent) in test [4] of -0.361.

In [4], TTGTTCTTCTCGTAGAACAGGC returned a sensor-assay potency score (higher = more potent) of -0.479.

TTGCACTTGAAGAAGATCTGCG: in [2], the sensor-assay potency score (higher = more potent) was found to be 0.732.

As for ATGTGTATGTACAAACACCAGG, the sensor-assay potency score (higher = more potent) in [4] was -1.55.

With TTAGTCTACCAGGACATCTTGT, the sensor-assay potency score (higher = more potent) in [5] is -0.288.

In test [3], TATACTGCACTCCTCACACGTC showed a sensor-assay potency score (higher = more potent) of -0.701.

Turning to TTGAAGTCCTGTTTGCACTGGC, the sensor-assay potency score (higher = more potent) in [3] amounted to 0.829.

Take TAATATATCTTGATAACTGGTA: the sensor-assay potency score (higher = more potent) in test [1] was determined as 0.173.

Consider TTGCTCTGGAGGTACCGCGCGA, for which the sensor-assay potency score (higher = more potent) in test [4] was -0.555.

In turn, TTCTTCTCGTAGAACAGGCGCA showed a sensor-assay potency score (higher = more potent) in [4] of -0.466.

Consider TAGGCCTTCTGACTCTTGGTGG, for which the sensor-assay potency score (higher = more potent) in test [2] was -0.43.

In turn, TTGCAGTCCTCGTCTATACTGC had a sensor-assay potency score (higher = more potent) in test [3] of -0.687.

For the sequence TTCAGGTACAGCACCAGCTGTT, the sensor-assay potency score (higher = more potent) in [4] is -0.477.

As to TAGACTAGGTCATAGTTTCCAG, in test [3], the sensor-assay potency score (higher = more potent) was -0.219.

Sequence TTGTACAGCTCATTCAGCCTGC came in with a sensor-assay potency score (higher = more potent) in test [4] of 0.11.

Turning to TTCTTCTTGTTAATGCACTTGA, in [4], the sensor-assay potency score (higher = more potent) was determined as 0.0356.

The sequence TTGAACAAAGAACTGCCTCTGC had a sensor-assay potency score (higher = more potent) in [4] of 1.01.

For the sequence TAGAGCACTGACCATTGGCTGT, the sensor-assay potency score (higher = more potent) in test [3] was -0.936.

In test [2], TTGAAGTTGATGCTGAAGCTCT showed a sensor-assay potency score (higher = more potent) of -0.155.

For the sequence ATCAGTGATGTTGAAGTCCTGT, the sensor-assay potency score (higher = more potent) in [3] was found to be 0.164.

In the case of TTGATGCTGAAGCTCTGCCCGT, the sensor-assay potency score (higher = more potent) in [2] was -1.2.

Turning to TACTCGTATCTCATCCGCTGGT, the sensor-assay potency score (higher = more potent) in [6] was -0.000159.

As for TAAAACTCGTACTCGTATCTCA, the sensor-assay potency score (higher = more potent) in [6] was 0.226.

TTCTGGGTCATAATATTCTTAA: the sensor-assay potency score (higher = more potent) in test [7] was -1.25.

Consider TTAAATGACAGCAAAGCTCCTT, for which the sensor-assay potency score (higher = more potent) in test [8] came to 0.199.

In test [8], TTAGCAGGTAAGTTATTGCTGA had a sensor-assay potency score (higher = more potent) of -0.154.

For TAGAGGATAATATTAACCCGGA, the sensor-assay potency score (higher = more potent) in [9] is -0.217.

In test [10], TAGTGCAGCAGTGTTCACTAGC displayed a sensor-assay potency score (higher = more potent) of -0.0087.

In turn, TATTGTATTGAAAGTAGCCATT showed a sensor-assay potency score (higher = more potent) in [8] of -1.45.

As to TTTGAAAACCATCCTCTTGATT, the sensor-assay potency score (higher = more potent) in test [11] was -0.884.

The sequence TATACTACTGAAATAGCCCTTC yielded a sensor-assay potency score (higher = more potent) in [8] of 0.854.

Consider TTAGCATTATTATTCTTGCTTG, for which the sensor-assay potency score (higher = more potent) in test [9] was -0.677.

With TAACAGAAACATGATGTCCACT, the sensor-assay potency score (higher = more potent) in [11] was -1.06.

In test [9], TTAAATGACAGCAGAGATCTTT showed a sensor-assay potency score (higher = more potent) of 0.464.

In turn, TTTGTCATAGATGTGCAGCAGG came in with a sensor-assay potency score (higher = more potent) in [11] of -0.376.

As for TTACTGTTAAGACAGGTCCGGA, the sensor-assay potency score (higher = more potent) in test [9] was -1.14.

TCTCACAAAGCTCTGCATCTGA returned a sensor-assay potency score (higher = more potent) in test [11] of 0.327.

In the case of TCTTCTTTTTGTAACATTCTGT, the sensor-assay potency score (higher = more potent) in test [8] was -0.103.

For the sequence TTTCAAACCTGGTAGAAGCTGT, in test [9], the sensor-assay potency score (higher = more potent) came out at 0.475.

For the sequence TTGCACTTCAGCATTGTGCAGA, the sensor-assay potency score (higher = more potent) in [8] was -0.233.

TTTGCCACAACATAGATAGAGT registered a sensor-assay potency score (higher = more potent) in [9] of -0.809.

Regarding TTCTTTTTGTAACATTCTGTAG, in [8], the sensor-assay potency score (higher = more potent) was -1.08.

On to TAATAATATGAATATTAGCAGG, for which, in [8], the sensor-assay potency score (higher = more potent) is -1.34.

Take AAAACCATCCTCTTGATTCTTG: in test [11], the sensor-assay potency score (higher = more potent) is -0.0709.

TTTACTTTCATCTCTGCCCACC registered a sensor-assay potency score (higher = more potent) in test [10] of -1.01.

TTTGGTGGGTTTCTCTCCGTGT returned a sensor-assay potency score (higher = more potent) in [10] of -0.0937.

On to TTGCTTACATGGACTTCCTGGA, for which, in test [11], the sensor-assay potency score (higher = more potent) is -0.0634.

In test [11], TAGCCGTCCAGTCCTTCTGGAA had a sensor-assay potency score (higher = more potent) of -1.51.

Sequence TAGACCATCACATGCTTTGGGC returned a sensor-assay potency score (higher = more potent) in test [11] of -0.664.

As for TTTGCTTACATGGACTTCCTGG, the sensor-assay potency score (higher = more potent) in [11] was found to be 0.502.

Consider TTCTCAGACATTTTGTAGCTTA, for which the sensor-assay potency score (higher = more potent) in test [9] is 0.132.

In turn, TTGAAAATGAATCCAAGGGGAA had a sensor-assay potency score (higher = more potent) in [11] of -0.607.

In [9], TATCATAATGAAATGCTCTTGA yielded a sensor-assay potency score (higher = more potent) of 0.667.

Take TTTCGGTAAGTAGCACTTCAGG: the sensor-assay potency score (higher = more potent) in [8] is -1.26.

Turning to TTTCAAATCTTGTAGAAGCAGT, the sensor-assay potency score (higher = more potent) in test [8] was -0.249.
